Assay results as given in PubChem BioAssay (EPA / NIEHS).
The source made the active and inactive calls. The calls were made as follows: active = hit-call score of the fitted dose curve at least 0.9, where 1 is the maximum; inactive = score below 0.9.

Biological target: Aryl hydrocarbon receptor (Homo sapiens) (UniProt P35869)
Assay: ATG_Ahr_CIS: Attagene CIS-FACTORIAL HepG2 Assay for human Aryl Hydrocarbon Receptor (Ahr) (AID 2282930)
Conditions: HepG2 AhR cis-factorial reporter transcription; actives raise or lower the signal
Experimental: ATG_CIS is a cell-based, multiplexed-readout assay that uses HepG2, a human liver cell line, with measurements taken at 24 hours after chemical dosing in a 24-well plate.ATG_Ahr_CIS is one of 52 assay component(s) measured or calculated from the ATG_CIS assay. It is designed to make measurements of mRNA induction, a form of inducible reporter, as detected with fluorescence intensity signals by Reverse transcription polymerase chain reaction (RT-PCR) and Capillary electrophoresis technology.Data from the assay component ATG_Ahr_CIS was analyzed into 1 assay endpoint. This assay endpoint, ATG_Ahr_CIS, was analyzed with bidirectional fitting relative to DMSO as the negative control and baseline of activity. Using a type of inducible reporter, measures of mRNA for gain or loss-of-signal activity can be used to understand the reporter gene at the transcription factor-level as they relate to the gene AHR. Furthermore, this assay endpoint can be referred to as a primary readout, because this assay has produced multiple assay endpoints where this one serves a reporter gene function. To generalize the intended target to other relatable targets, this assay endpoint is annotated to the dna binding intended target family, where the subfamily is basic helix-loop-helix protein.
Human liver HepG2 cells are transiently transfected with multiple reporter transcription units (MRTUs) in 6-well plates using FuGene 6 reagent (Roche; 3 ml FuGene/1 mg DNA). The MRTU constructs are regulated by a cis-regulating element (promoter). […] A major difference between the CIS and TRANS system is that in CIS activities of endogenous TFs are measured, whereas the TRANS assay evaluates changes in activities of exogenous, chimeric NR-Gal4 proteins. […] At the end of 24 hour incubation, total RNA was isolated using TriZol reagent (Invitrogen). The isolated RNA is then reverse-transcribed using oligo(dT) primer and Mo-MLV reverse transcriptase (Invitrogen) with DNAse I (Ambion) treatment for 30 min. The one-tenth of the produced cDNA was amplified by PCR using Taq DNA polymerase (Invitrogen) and two reporter sequence-specific primers. The PCR products were fluorescently labeled by primer extension with 6-arboxyfluorescein (6-FAM) 5'-labeled reporter sequence-specific primer (2 min at 95 C, 20 s at 68 C and 10 min at 72 C) and these products were digested with 5U of HpaI (New England Biolabs) for 2h at 37 C. […] The raw capillary electrophoresis data was processed using Attagraph software (Attagene).

Chain of Aryl hydrocarbon receptor (Homo sapiens) (P35869 whole entry, looked up): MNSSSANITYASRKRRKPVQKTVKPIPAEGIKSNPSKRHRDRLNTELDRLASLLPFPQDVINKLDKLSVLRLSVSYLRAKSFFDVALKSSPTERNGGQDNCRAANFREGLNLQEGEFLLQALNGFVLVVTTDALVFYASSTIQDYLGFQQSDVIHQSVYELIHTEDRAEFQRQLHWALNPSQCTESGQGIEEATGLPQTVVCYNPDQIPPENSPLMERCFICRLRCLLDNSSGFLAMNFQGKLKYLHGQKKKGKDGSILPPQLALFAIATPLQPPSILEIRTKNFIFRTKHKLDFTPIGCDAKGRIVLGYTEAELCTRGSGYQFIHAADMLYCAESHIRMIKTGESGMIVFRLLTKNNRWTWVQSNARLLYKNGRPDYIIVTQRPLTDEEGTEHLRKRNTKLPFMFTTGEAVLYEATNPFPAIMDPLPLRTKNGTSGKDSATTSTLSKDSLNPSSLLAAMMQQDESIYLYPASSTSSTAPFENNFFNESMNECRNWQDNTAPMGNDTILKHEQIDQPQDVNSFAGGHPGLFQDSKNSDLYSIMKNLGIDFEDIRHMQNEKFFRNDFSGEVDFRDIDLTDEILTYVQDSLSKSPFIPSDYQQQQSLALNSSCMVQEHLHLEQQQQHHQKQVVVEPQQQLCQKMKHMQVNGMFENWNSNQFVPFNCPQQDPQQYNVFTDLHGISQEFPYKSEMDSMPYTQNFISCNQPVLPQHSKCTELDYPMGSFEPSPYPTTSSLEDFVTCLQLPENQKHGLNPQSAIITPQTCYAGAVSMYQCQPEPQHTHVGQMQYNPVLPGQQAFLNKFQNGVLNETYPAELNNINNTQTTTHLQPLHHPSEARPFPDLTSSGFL

SMILES | AC50 | outcome
O=C1c2c(O)ccc(Nc3ccc(CCO)cc3)c2C(=O)c2c([N+](=O)[O-])ccc(O)c21 | 0.896 µM (active) | 
O=S(=O)(O)CCC(F)(F)C(F)(F)C(F)(F)C(F)(F)C(F)(F)C(F)(F)C(F)(F)C(F)(F)F |  | inactive
FC(F)(F)C(F)(F)C(F)(F)C(F)(F)C(F)(F)C(F)(F)C(F)(F)CCI |  | inactive
CSc1ccc(Cl)cc1 |  | inactive
CCOCOCC |  | inactive
COC(F)(C(F)F)C(F)(F)F (stereo not given) |  | inactive
O=S(=O)(O)c1ccc(Cl)cc1 |  | inactive
O=S(=O)(OCC(F)(F)F)C(F)(F)C(F)(F)C(F)(F)C(F)(F)F |  | inactive
Oc1ccc2c(c1)CCC2 |  | inactive
Cc1ccc(S(=O)(=O)C(I)I)cc1 | 27.5 µM (active) | 
O=C(Cl)C(F)(F)C(F)(F)C(F)(F)C(F)(F)C(F)(F)C(F)(F)F |  | inactive
OCCCCC(F)(F)C(F)(F)C(F)(F)C(F)(F)F |  | inactive
CCCCOC(=O)[C@H](C)O |  | inactive
NC(=O)C(F)(F)C(F)(F)C(F)(F)F |  | inactive
CC(C)(C)C(=O)C1C(=O)c2ccccc2C1=O | 34.6 µM (active) | 
CCN(CC)c1ccc(C=O)cc1 |  | inactive
CCc1ccc(C)nc1 |  | inactive
O=C(O)C(F)(F)OC(F)(F)C(F)(F)OC(F)(F)C(F)(F)OC(F)(F)F |  | inactive
CCCCCCCCCc1ccc(OCCO)cc1 |  | inactive
CCCCCCCC/C=C\CCCCCCCC(=O)OCC(O)CO (stereo not given) |  | inactive

SMILES | AC50 | outcome
CN(C)C(C)(C)CO |  | inactive
C=CCOC(=O)CC(C)C |  | inactive
OCC(O)CC(F)(F)C(F)(F)C(F)(F)C(F)(F)F (stereo not given) |  | inactive
C=C(C)C(=O)OCC(F)(F)C(F)(F)C(F)(F)C(F)F |  | inactive
NC(=O)C(F)(F)C(F)(F)C(F)(F)C(F)F |  | inactive
CN(N=O)C(=O)N[C@@H]1[C@@H](O)[C@H](O)[C@@H](CO)O[C@@H]1O |  | inactive
OCCCC(F)(F)C(F)(F)C(F)(F)C(F)(F)C(F)(F)C(F)(F)C(F)(F)C(F)(F)F |  | inactive
CO[Si](CCCOCC1CO1)(OC)OC (stereo not given) |  | inactive
O=C(Cl)c1ccc(Cl)cc1Cl |  | inactive
CN1CN(C)CN(C)C1 |  | inactive
CCOC(C=C(C)CCC=C(C)C)OCC |  | inactive
CC(=O)c1ccccc1N |  | inactive
OCCCCl |  | inactive
CCCCCCCCCCCCCCCCC |  | inactive
CC(O)C#CC(C)O (stereo not given) | 72.8 µM (active) | 
CCN(CC)c1ccc(C=O)c(O)c1 |  | inactive
O=c1[nH]cccc1O |  | inactive
O=S(=O)(O)CCC(F)(F)C(F)(F)C(F)(F)C(F)(F)F |  | inactive
OC(O)C(F)(F)C(F)(F)F |  | inactive
CCC(=O)OC(C)c1ccccc1 (stereo not given) |  | inactive
